Experimental data: PubChem BioAssay AID1209 (Sanford-Burnham Center for Chemical Genomics, 2008)
About 810 (0.43%) of roughly 190,000 compounds were called active. The entries come from a sample that favours actives as a whole. Unmarked numbers belong to inactive results. Cut-off read from the data, not from the text of the source: active = inhibition above about 50%; inactive = the rest.

Target: Mannose-6-phosphate isomerase (Homo sapiens) (UniProt P34949)
Assay: MPI enzyme activity inhibition – biochemical, fluorescence intensity, coupled assay, primary screen (AID 1209);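 note: plate controls were DMSO vehicle for no effect and wells lacking substrate for full effect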
Conditions: purified PMI enzyme, at 20 µM, active compounds read high

Sequence of Mannose-6-phosphate isomerase (Homo sapiens) (P34949 whole entry, looked up): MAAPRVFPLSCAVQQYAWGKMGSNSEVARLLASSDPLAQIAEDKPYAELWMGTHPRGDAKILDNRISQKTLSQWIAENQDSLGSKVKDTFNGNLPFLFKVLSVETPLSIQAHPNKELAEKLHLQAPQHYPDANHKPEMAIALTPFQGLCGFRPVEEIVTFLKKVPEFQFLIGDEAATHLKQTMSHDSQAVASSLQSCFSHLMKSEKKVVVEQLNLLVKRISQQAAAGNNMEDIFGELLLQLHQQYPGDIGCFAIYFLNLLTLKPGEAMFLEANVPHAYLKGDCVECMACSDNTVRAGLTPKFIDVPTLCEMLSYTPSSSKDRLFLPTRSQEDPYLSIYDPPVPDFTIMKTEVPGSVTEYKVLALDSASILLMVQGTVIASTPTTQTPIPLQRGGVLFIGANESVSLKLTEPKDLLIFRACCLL

Structure (SMILES)	inhibition
CCN(C(=S)NCc1ccccc1)c1cccc2ccccc12	6.3%
CCOC(=O)N1CCC(Nc2c(N3CCN(c4cccc(C(F)(F)F)c4)CC3)c(=O)c2=O)CC1	-9.4%
Cc1ccc(NC(=S)Nc2cccc3cnccc23)cc1C	-0.2%
c1cc2ccc3ccc(CN4CCOCC4)c4ccc(c1)c2c34	-2.6%
COc1ccc(-c2nc(-c3ccccc3)c(-c3cc([N+](=O)[O-])ccc3C)[nH]2)cc1O	22.5%
O=C1CSC(=Nc2ccccc2)N1Cc1ccccc1	6.4%
O=C(CN1CCCc2ccccc21)NCc1ccccc1Cl	-13.5%
CN1CCc2ccccc2C1C1CCNCC1 (stereo unspecified)	-2.5%
Cc1cccc(C(=O)NC2CC3CCCC(C2)N3S(=O)(=O)c2ccccc2)c1 (stereo unspecified)	12.2%
COc1ccc(-c2nnn(CC#N)n2)cc1OC	-3.6%
COc1ccc(C(=S)N2CCN(c3cccc(Cl)c3)CC2)c(OC)c1	20.6%
Cc1ccc(S(=O)(=O)N(C)C)cc1NC(=S)Nc1ccc2[nH]c(=O)[nH]c2c1	44.5%
CC(=O)c1c(C(=O)O)[nH]c(C(=O)O)c1C	108% (active)
O=c1[nH]c2ccccc2n2c(-c3ccccc3)nnc12	84.7% (active)
CCc1c(O)cc2n(c1=O)-c1ccc(Cl)cc1C2(C)C	2.7%
O=C(O)c1cccnc1SC1CC(=O)N(CCc2ccccc2)C1=O (stereo unspecified)	3.4%
COc1ccc(O)c(/C=N/n2c(-c3ccco3)csc2=Nc2cccnc2)c1	11.8%
Cc1noc(NS(=O)(=O)c2ccc(NC(=O)C34CC5CC(C3)CC(n3cnc(Br)n3)(C5)C4)cc2)c1C	0.3%
COc1ccc(C2C(C#N)=C(N)Oc3n[nH]c(C)c32)cc1Cn1cc([N+](=O)[O-])cn1 (stereo unspecified)	7.7%
COc1cc([N+](=O)[O-])ccc1NC(=O)/C=C/C(=O)O	-26.7%
Cc1ccc(S(=O)(=O)CCNC(=O)Cc2ccc(Cl)cc2)cc1	3.4%
C[C@]12CC[C@@H]3c4cc(O)c(O)cc4CC[C@H]3[C@@H]1CC[C@@H]2O	51.8% (active)

Structure (SMILES)	inhibition
Cc1noc(C)c1CSc1nc2cc(S(=O)(=O)N3CCOCC3)ccc2o1	53.1% (active)
COc1c(/C=N/Nc2ccc([N+](=O)[O-])cc2[N+](=O)[O-])c(C)nn1-c1ccccc1	8.9%
Cc1ccccc1C(=O)NCCc1nnc(SCC(=O)Nc2nc(-c3ccccc3)cs2)n1C	-0.8%
Cc1nc2ccc(Nc3nc4cc(S(=O)(=O)N5CCOCC5)ccc4o3)cc2s1	64.5% (active)
CCN=c1scc(-c2ccco2)n1/N=C/c1ccc(O)cc1	-4.3%
COc1ccc(NS(=O)(=O)c2ccc(N3CCOCC3)c(NC(=O)c3ccc(F)cc3)c2)cc1	11.8%
COc1ccc(CN2C(=O)NC3(CCOc4ccccc43)C2=O)cc1F (stereo unspecified)	7.7%
CCc1ccc(NC(=S)Nn2cnnc2)cc1	54.2% (active)
CCc1ccc(CN(C)C(=O)c2cc(COc3c(F)cccc3F)on2)cc1	18.2%
CNc1ccc2nnc(C(F)(F)C(F)(F)C(F)(F)F)n2n1	-0.7%
COc1ccc(-c2nc(SC)n(C)c(=O)c2C#N)cc1OC	13.4%
O=C1NC(=S)S/C1=C\c1ccc(SCc2ccccc2)o1	80.4% (active)
Cc1cccc(C(C)C)c1NC(=O)COC(=O)Cc1ccsc1	9%
CC1=C(C)/C(=N\OS(=O)(=O)c2ccc(C)cc2)C=CC1=O	75.6% (active)
CCc1ccc(C(=O)COC(=O)CNC(=O)c2ccco2)cc1	-5.4%
CN(C)C=Nc1c(Br)cc(Br)c2nonc12	70.8% (active)
Cc1ccc(SCC(=O)NC(=O)NCc2ccco2)cc1C	-3.3%
C=CCOC(=O)C1=C[C@H](c2ccc(Br)cc2)[C@@H](CCCO)[C@H](OCC)O1	17.5%
Cc1cccc(C)c1NC(=O)C1(N(Cc2ccco2)C(=O)Cn2nnnc2N)CCCCC1	4.1%
O=C(COc1ccccc1[N+](=O)[O-])N/N=C/c1ccc(O)c([N+](=O)[O-])c1	-10.2%
O=C(Nc1nnc(COc2ccc(Cl)cc2)s1)c1ccco1	62.4% (active)
Cc1nccn1CC(=O)N/N=C/c1cccc(O)c1	7.9%

Structure (SMILES)	inhibition
COc1ccc2c(c1)-c1nc(N)sc1CC2	73.3% (active)
CC(C)CC(c1nnnn1Cc1ccc2c(c1)OCO2)N1CCC(C(N)=O)CC1 (stereo unspecified)	7.2%
O=C(Cc1c[nH]c2ccccc12)NC1(C(=O)NC2CCCCC2)CCCCC1	-4%
CCSc1nnc(NC(=O)c2ccc(S(=O)(=O)N(C)C)cc2)s1	-9.1%
O=c1c(-c2ccccc2)c(O)nc2ccccn12	4.9%
COCCn1c(=NC(=O)C2COc3ccccc3O2)sc2cc(S(N)(=O)=O)ccc21 (stereo unspecified)	12.8%
NC(=O)C1=C[C@H](c2coc3ccccc3c2=O)C[C@H](OCc2ccc(CO)cc2)O1	-2.4%
Cn1cc2cc(NC(N)=S)ccc2n1	1.7%
CC(C)c1ccc(C2CC(=O)N3CN(Cc4ccco4)CSC3=C2C#N)cc1 (stereo unspecified)	52.6% (active)
N#CC1=C(N)Oc2n[nH]c(-c3cccs3)c2C1C1C=CCCC1 (stereo unspecified)	2.1%
Cc1ccccc1NC(=S)NC1CC2CCC(C1)N2Cc1ccco1 (stereo unspecified)	-0.8%
COc1cccc(NC(=S)Nc2cccnc2)c1	10.6%
CC1CCc2c(nc3ncnn3c2N2CCN(c3ccccc3)CC2)C1 (stereo unspecified)	-7.9%
O=C(CSc1ccc2c(c1)OCCO2)Nc1cccc(S(=O)(=O)N2CCCCC2)c1	12.6%
C[C@@H]1CN=C2N(CCNC(=O)CCC3CCCCC3)[C@H](Cc3ccc(O)cc3)CN21	85.3% (active)
Cc1ccc(C(=O)N(C)c2ccc(OCC(=O)N3c4ccc(C)cc4C4CN(C)CCC43)cc2)cc1 (stereo unspecified)	1.9%
CC(C)(C)C1=CC(=Nc2ccccc2N)C=C(C(C)(C)C)C1=O	-7.3%
O=c1[nH]c(-c2ccccn2)nc2ccccc12	19.5%
CCN(CCNC(=O)C1CCN(S(=O)(=O)c2cccc3cccnc23)CC1)c1ccccc1	8.4%
Cc1nn(-c2nc3ccccc3n2Cc2ccccc2)c2c1C(=O)CC(C)(C)C2	24.7%
O=[N+]([O-])c1cccc(-c2cn(-c3ccccc3)c(=S)[nH]2)c1	-9.5%
Cc1cccc(/C(N)=N/OC(=O)c2ccc(Br)o2)c1	12.6%
